SMILES strings stand for the structures.

For the first assay, the system named is LOC_OS01G67340-cb003. The assay is described as follows: thermal shift delta Tm vs DMSO control; higher = stronger stabilization (binding). The following applies: 12.5 µM; protein concentration 2 µM. A digest of the protocol:
(§1)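 Purified, E. coli-expressed rice kinase domain constructs were tested by differential scanning fluorimetry in 96-well plates: 19.5 μl of 2 μM kinase in 100 mM potassium phosphate pH 7.5, 150 mM NaCl, 10% glycerol, 5 × SYPRO Orange, plus compound in DMSO. Fluorescence was read from 25°C to 95°C at 0.05°C/s. Melting temperatures came from Boltzmann fits, and the shift is the triplicate mean relative to protein with DMSO alone.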
As for `O=C1NC(=O)C(=Cc2ccc(-c3ccc(F)cc3)o2)S1` (stereo in doubt), the “thermal shift delta Tm” value came to 1.18 °C.
`CONC(=O)c1ccccc1Nc1cc(Nc2cc(C)nn2C(C)C)ncc1Cl`: the “thermal shift delta Tm” value was 0.98 °C.
The same measure, in the same setting: to `O=C(O)c1ccc2c3c1cccc3c(=O)n1c3ccccc3nc21` belongs 1 °C.
With `OC1CCC(Oc2cccc3cnc(Nc4ccc5nc[nH]c5c4)nc23)CC1` (centres undefined), the “thermal shift delta Tm” value is 5.84 °C.
Same read-out and setting: to `CN1CCN(Cc2ccc(-c3cnc4[nH]cc(-c5ccc6[nH]ccc6c5)c4c3)cc2)CC1` belongs 7.26 °C.
The same measure, in the same setting: under `Cc1cc(N2CCOCC2)cc2[nH]c(-c3c(NC[C@@H](O)c4cccc(Cl)c4)cc[nH]c3=O)nc12` stands 1.08 °C; under `S=C(NCc1ccc2c(c1)OCO2)N1CCN(c2ncnc3c2oc2ccccc23)CC1` [Amuvatinib (MP-470)], 0.84 °C; under `COc1cc2c(N3CCN(C(=O)Nc4ccc(OC(C)C)cc4)CC3)ncnc2cc1OCCCN1CCCCC1` [Tandutinib (MLN518)], 0.5 °C.
Still for that read-out and setting: to `COc1cc(-c2cc(-c3ccc(N4CCNCC4)cc3)cnc2C)cc(OC)c1OC` belongs 0.51 °C.
Turning to `O=C(Nc1ccc(OC(F)(F)F)cc1)c1sccc1NCc1ccnc2ccccc12`, the “thermal shift delta Tm” value amounted to 0.22 °C.
On the same count and under the same terms, under `Cc1nc2ccc(-n3ncc(C(=O)c4cc5ccccc5[nH]4)c3N)cc2[nH]1` stands 2.11 °C; under `CC(C)n1ncnc1-c1cn2c(n1)-c1ccc(O[C@@H](C)C(N)=O)cc1OCC2`, 0.34 °C.
For the molecule `O=C(O)[C@]1(Cc2cccc(Nc3nccs3)n2)CC[C@@H](Oc2cccc(Cl)c2F)CC1`, the “thermal shift delta Tm” value was determined as 3.34 °C.
On the same count and under the same terms, under `O=C(O)CCC(=O)Nc1ccc(Br)cn1` [Bikinin] stands 0.6 °C; under `CCOc1cc2ncc(C#N)c(Nc3ccc(OCc4ccccn4)c(Cl)c3)c2cc1NC(=O)/C=C/CN(C)C` [Neratinib (HKI-272)], 1.41 °C; under `O=C(Nc1cccc(C(F)(F)F)c1)c1cccc2cc(Oc3cc(CO)ncn3)ccc12`, 0.38 °C.
Same read-out and setting: to `CC1(C)C=Cc2c(ccc3c2OC[C@@H](c2ccc(O)cc2O)C3)O1` [Glabridin] belongs 0.86 °C; to `COc1ccccc1-c1cc(Nc2cccc(CS(N)(=O)=O)c2)ncn1`, 0.81 °C; to `Cc1ccc(C(=O)Nc2ccc(Oc3cc4cnn(C)c4cc3-c3cn[nH]c3)c(F)c2)c(=O)n1-c1ccc(F)cc1`, 1.33 °C.
Same read-out and setting: under `CCS(=O)(=O)c1cccc(-c2cc(C(=O)NC3CCN(C)CC3)c(C)c3[nH]c4ncc(C)cc4c23)c1` stands 0.99 °C; under `CCc1cncnc1N1CCN(Cc2nc3ccc(C(F)(F)F)cc3[nH]2)CC1`, -0.58 °C; under `Cc1ccc(NC(=O)c2ccc(CN3CCN(C)CC3)cc2)cc1Nc1nccc(-c2cccnc2)n1` [Imatinib (STI571)], 0.52 °C.
Regarding `CCn1c(=O)c(-c2ccc(Cl)cc2Cl)cc2cnc(Nc3ccc(N4CCNCC4)c(F)c3)nc21`, the “thermal shift delta Tm” value worked out at 6.72 °C.
Still for that read-out and setting: to `COc1cc(N2CCN(C)CC2)ccc1Nc1ncc2c(n1)N(C)c1ccccc1C(=O)N2` belongs 0.39 °C.
The same measure, in the same setting: under `CCn1c(-c2nonc2N)nc2cnc(Oc3cccc(NC(=O)c4ccc(OCCN5CCOCC5)cc4)c3)cc21` stands 1.07 °C; under `O=C1Cc2c([nH]c3ccc(Br)cc23)-c2ccccc2N1` [Kenpaullone], 1.58 °C; under `COC(=O)Nc1ccc(-c2nc(N3CCOCC3)c3cnn(C4CCN(C(=O)OC)CC4)c3n2)cc1`, 0.13 °C.
Same read-out and setting: under `Nc1ncc(-c2ccnc(Nc3ccncc3)n2)c(CC2CC2)n1` stands 0.33 °C; under `C=CC(=O)Nc1ccc2ncnc(Nc3cccc(Br)c3)c2c1`, -0.12 °C.
With `COc1nccc(-c2c(-c3ccc(F)cc3)ncn2C2CCC(O)CC2)n1` (centres undefined), the “thermal shift delta Tm” value is 0.6 °C.
Regarding `CC(C)Nc1cc(-c2c[nH]c(C(=O)N[C@H](CO)c3cccc(Cl)c3)c2)c(Cl)cn1`, the “thermal shift delta Tm” value was determined as 1.23 °C.
Still for that read-out and setting: under `CN1CCN(Cc2ccc(NC(=O)Nc3ccc(Oc4ccnc(N)n4)cc3)cc2C(F)(F)F)CC1` stands 0.95 °C; under `O=C(NCCO)c1cccc(-c2cc(Nc3ccc(OC(F)(F)F)cc3)ncn2)c1`, 0.88 °C; under `CC(C)(O)CNc1ncc(-c2ccnc(Nc3ccnc(Cl)c3)n2)c(CC2CC2)n1`, 0.66 °C.
Turning to `O=C1NC(=O)C(c2ccccc2[N+](=O)[O-])=C1Nc1ccc(O)c(Cl)c1`, the “thermal shift delta Tm” value worked out at 0.79 °C.
The same measure, in the same setting: under `CCOc1cc(N2CCC(O)CC2)ccc1Nc1ncc2c(n1)N(C)c1ccccc1C(=O)N2C` stands -0.04 °C; under `COc1ccc(-c2ccc3ncc4c(c3c2)n(-c2ccc(N3CCNCC3)c(C(F)(F)F)c2)c(=O)n4C)cn1`, 1.43 °C.

Another assay has as its system LOC_OS01G70970-cb002. The assay is described as above. The note with it: 12.5 µM; protein concentration 2 µM. The method, boiled down: as §1
Regarding `O=C1NC(=O)C(=Cc2ccc(-c3ccc(F)cc3)o2)S1` (stereo in doubt), the “thermal shift delta Tm” value amounted to 0.36 °C.
Still for that read-out and setting: under `CONC(=O)c1ccccc1Nc1cc(Nc2cc(C)nn2C(C)C)ncc1Cl` stands 1.15 °C; under `O=C(O)c1ccc2c3c1cccc3c(=O)n1c3ccccc3nc21`, 0.87 °C; under `OC1CCC(Oc2cccc3cnc(Nc4ccc5nc[nH]c5c4)nc23)CC1` (centres undefined), 8.36 °C.
For `CN1CCN(Cc2ccc(-c3cnc4[nH]cc(-c5ccc6[nH]ccc6c5)c4c3)cc2)CC1`, the “thermal shift delta Tm” value amounted to 10.2 °C.
With `Cc1cc(N2CCOCC2)cc2[nH]c(-c3c(NC[C@@H](O)c4cccc(Cl)c4)cc[nH]c3=O)nc12`, the “thermal shift delta Tm” value came to 1.82 °C.
On the same count and under the same terms, to `S=C(NCc1ccc2c(c1)OCO2)N1CCN(c2ncnc3c2oc2ccccc23)CC1` [Amuvatinib (MP-470)] belongs 0.42 °C; to `COc1cc2c(N3CCN(C(=O)Nc4ccc(OC(C)C)cc4)CC3)ncnc2cc1OCCCN1CCCCC1` [Tandutinib (MLN518)], -0.15 °C; to `COc1cc(-c2cc(-c3ccc(N4CCNCC4)cc3)cnc2C)cc(OC)c1OC`, 0.29 °C.
On the same count and under the same terms, under `O=C(Nc1ccc(OC(F)(F)F)cc1)c1sccc1NCc1ccnc2ccccc12` stands 1.27 °C.
The same measure, in the same setting: to `Cc1nc2ccc(-n3ncc(C(=O)c4cc5ccccc5[nH]4)c3N)cc2[nH]1` belongs 0.1 °C.
As for `CC(C)n1ncnc1-c1cn2c(n1)-c1ccc(O[C@@H](C)C(N)=O)cc1OCC2`, the “thermal shift delta Tm” value was found to be 0.21 °C.
On the same count and under the same terms, to `O=C(O)[C@]1(Cc2cccc(Nc3nccs3)n2)CC[C@@H](Oc2cccc(Cl)c2F)CC1` belongs 9.45 °C.
`O=C(O)CCC(=O)Nc1ccc(Br)cn1` [Bikinin]: the “thermal shift delta Tm” value was found to be 0.23 °C.
On the same count and under the same terms, to `CCOc1cc2ncc(C#N)c(Nc3ccc(OCc4ccccn4)c(Cl)c3)c2cc1NC(=O)/C=C/CN(C)C` [Neratinib (HKI-272)] belongs 0.3 °C.
Same read-out and setting: under `O=C(Nc1cccc(C(F)(F)F)c1)c1cccc2cc(Oc3cc(CO)ncn3)ccc12` stands 0.5 °C; under `CC1(C)C=Cc2c(ccc3c2OC[C@@H](c2ccc(O)cc2O)C3)O1` [Glabridin], 1.29 °C; under `COc1ccccc1-c1cc(Nc2cccc(CS(N)(=O)=O)c2)ncn1`, 0.41 °C.
On the same count and under the same terms, to `Cc1ccc(C(=O)Nc2ccc(Oc3cc4cnn(C)c4cc3-c3cn[nH]c3)c(F)c2)c(=O)n1-c1ccc(F)cc1` belongs 0.33 °C.
In the case of `CCS(=O)(=O)c1cccc(-c2cc(C(=O)NC3CCN(C)CC3)c(C)c3[nH]c4ncc(C)cc4c23)c1`, the “thermal shift delta Tm” value stood at 6.38 °C.
Same read-out and setting: to `CCc1cncnc1N1CCN(Cc2nc3ccc(C(F)(F)F)cc3[nH]2)CC1` belongs 0.14 °C; to `Cc1ccc(NC(=O)c2ccc(CN3CCN(C)CC3)cc2)cc1Nc1nccc(-c2cccnc2)n1` [Imatinib (STI571)], 0.38 °C; to `CCn1c(=O)c(-c2ccc(Cl)cc2Cl)cc2cnc(Nc3ccc(N4CCNCC4)c(F)c3)nc21`, 2.45 °C.
Same read-out and setting: to `COc1cc(N2CCN(C)CC2)ccc1Nc1ncc2c(n1)N(C)c1ccccc1C(=O)N2` belongs 0.32 °C; to `CCn1c(-c2nonc2N)nc2cnc(Oc3cccc(NC(=O)c4ccc(OCCN5CCOCC5)cc4)c3)cc21`, 0.14 °C.
Same read-out and setting: to `O=C1Cc2c([nH]c3ccc(Br)cc23)-c2ccccc2N1` [Kenpaullone] belongs 5.88 °C; to `COC(=O)Nc1ccc(-c2nc(N3CCOCC3)c3cnn(C4CCN(C(=O)OC)CC4)c3n2)cc1`, 0.2 °C.
On to `Nc1ncc(-c2ccnc(Nc3ccncc3)n2)c(CC2CC2)n1`, for which the “thermal shift delta Tm” value was found to be 0.37 °C.
Same read-out and setting: under `C=CC(=O)Nc1ccc2ncnc(Nc3cccc(Br)c3)c2c1` stands 0.22 °C.
Still for that read-out and setting: to `COc1nccc(-c2c(-c3ccc(F)cc3)ncn2C2CCC(O)CC2)n1` (centres undefined) belongs 0.09 °C.
Same read-out and setting: to `CC(C)Nc1cc(-c2c[nH]c(C(=O)N[C@H](CO)c3cccc(Cl)c3)c2)c(Cl)cn1` belongs 0.59 °C.
As to `CN1CCN(Cc2ccc(NC(=O)Nc3ccc(Oc4ccnc(N)n4)cc3)cc2C(F)(F)F)CC1`, the “thermal shift delta Tm” value came to 2.3 °C.
On the same count and under the same terms, under `O=C(NCCO)c1cccc(-c2cc(Nc3ccc(OC(F)(F)F)cc3)ncn2)c1` stands 0.38 °C; under `CC(C)(O)CNc1ncc(-c2ccnc(Nc3ccnc(Cl)c3)n2)c(CC2CC2)n1`, 0.37 °C; under `O=C1NC(=O)C(c2ccccc2[N+](=O)[O-])=C1Nc1ccc(O)c(Cl)c1`, 0.12 °C.
Still for that read-out and setting: under `CCOc1cc(N2CCC(O)CC2)ccc1Nc1ncc2c(n1)N(C)c1ccccc1C(=O)N2C` stands 0.52 °C.
On the same count and under the same terms, to `COc1ccc(-c2ccc3ncc4c(c3c2)n(-c2ccc(N3CCNCC3)c(C(F)(F)F)c2)c(=O)n4C)cn1` belongs 0.41 °C.

(Values after the supplement of paper PMC9694430.)
